# According to ChEMBL document CHEMBL3988442, “University of Dundee, Small-Polar-MMV Screening Library” (2021):
# Out of some 48,000 compounds screened, about 13,000 (27%) showed an effect of 50% or more. The list shows a part of the results.
# System: Wolbachia pipientis
# Assay: Anti-Wolbachia Cell-Based Screen
# Type: functional
# Parameters: scale not given: in the data most compounds retested in dose-response had high values
# Conditions: 5 µM
row,Compound,Percent Effect
1,CC(C)(C)c1coc([C@@H]2COCCN2Cc2cnc3ccccc3c2)n1,-14.41%
2,Cc1cc(C(=O)N2CCNC(c3ccccc3)C2)c2ccc(F)cc2n1 (configuration not stated),81.03%
3,CCC1CN(C(=O)Nc2cnc3c(cnn3C(C)C)c2)CCO1 (configuration not stated),6.429%
4,Cn1nc(C2CCN(C(=O)c3cccs3)CC2)c2cccnc21,107.6%
5,O=C(Cc1cccs1)NCC1(O)CCSCC1,3.486%
6,CCOCC(O)CN1CCN(C(=O)c2ccnc(N(C)C)c2)CC1 (configuration not stated),-11.71%
7,CC(C)C[C@@H]1N[C@H](C(=O)NC(C)C)Cc2c[nH]c3cccc1c23,-15.72%
8,CCc1nc2c(c(N3CCOCC3)n1)CCN(C(=O)N1CCCC1)CC2,-8.543%
9,O=C1CSc2ccc(C(=O)N3CCCC(n4cccn4)C3)cc2N1 (configuration not stated),11.58%
10,CCOCC1CN(C(=O)N(C)C)Cc2nn(C)cc21 (configuration not stated),-8.201%
11,Cn1ccnc1-c1ccc(NCC2COCCO2)nn1 (configuration not stated),-2.389%
12,O=C(O)C(F)(F)F.O=C([C@H]1C[C@H]2OCC[C@H]2N(C(=O)c2ccccn2)C1)N1CCCCO1,-2.538%
13,O=c1c(-c2ccnc(N3CCCC[C@@H]3CO)n2)cnc2sccn12,125.6%
14,Cc1ccccc1CS(=O)(=O)c1nnc(N2CCOCC2)s1,-8.396%
15,O=C(O)C1(Cc2ccc(F)cc2)CCCN(Cc2ccncc2)C1 (configuration not stated),-12.28%
16,CN1CCC(NC(=O)c2cc(F)cc(Cl)c2O)C1=O (configuration not stated),115.3%
17,CN(c1ccc(C(=O)NCCCN2CCOCC2)c(Cl)c1)S(C)(=O)=O,-4.637%
18,c1ccc(CN2CCc3ncnc(-c4cncnc4)c3CC2)nc1,-4.171%
19,O=C(Nc1ccccc1)N1C(CO)[C@]2(O)CC[C@H]1CC2 (some centres not stated),93.37%

row,Compound,Percent Effect
1,CNC(=O)C1(Cc2cc(C(C)C)no2)CCN(Cc2ccccn2)C1 (configuration not stated),108.3%
2,CCN(Cc1ccncc1)Cc1c[nH]nc1-c1ccc(F)cc1,-6.114%
3,CC(=O)NCCC1CCCCN1S(=O)(=O)c1ccc2ccccc2c1 (configuration not stated),104.3%
4,CCn1nc(C)c(CCn2ccnc2-c2cc3n(n2)CCNC3)c1C,7.532%
5,CN1CCCN(S(=O)(=O)c2cn(C)cn2)c2cc(F)ccc21,-12.29%
6,Cc1ccc(-n2nnnc2C2(NCc3ccco3)CCCC2)cc1,2.087%
7,CCN(CC)C(=O)CCn1ncc2c(Cl)cccc21,18.4%
8,COCCN(C)C(=O)Cn1cccc(OC)c1=O,-3.023%
9,O=c1n(CC2CC2)nc(C2CCNCC2)n1Cc1ccccc1,0.2019%
10,Cc1oncc1S(=O)(=O)N1CCCC(C)(Cc2ccc3c(c2)OCO3)C1 (configuration not stated),-3.14%
11,CN(C)Cc1nc2c(o1)CN(S(=O)(=O)c1cccs1)C2.O=C(O)C(F)(F)F,113.1%
12,Fc1ccc(N2CCCN(Cc3ccc(-c4cc[nH]n4)o3)CC2)cc1,76.67%
13,Cn1nc(C2CCCC2)c(-c2ccc3c(c2)OCO3)c1N,-8.229%
14,CC(C)OCc1nn(CC2CC2)c2c1CN(Cc1ccco1)CC2.O=C(O)C(F)(F)F,3.908%
15,COCCN1CCCC12CCN(Cc1cncn1C)CC2.O=C(O)C(F)(F)F.O=C(O)C(F)(F)F,-4.301%
16,CC1=CC(C)(C)N(CN2C(=O)c3ccccc3C2=O)c2ccc(C)cc21,-18.46%
17,O=C1CC[C@H](C(=O)N(CCc2ccccc2)C2CCOC2)N1 (some centres not stated),-17.91%
18,O=S(=O)(c1cccnc1)N1CCC(OCCCc2ccccc2)C1 (configuration not stated),-0.692%
19,Cc1ccc(S(=O)(=O)NCC(C)C#N)cc1Br (configuration not stated),-32.7%

row,Compound,Percent Effect
1,Cc1cnc(CNC2CCc3nc(C(C)C)nn3C2)cn1 (configuration not stated),130.4%
2,COCCOCCNC(=O)c1ccc(N2CCC(C)=N2)cc1,-11.91%
3,Cc1nc(C)n(CC2CCCN(c3ncnc4c3CCC4)C2)n1 (configuration not stated),-12.81%
4,O=C(NC1CC1)C1CN(C(=O)c2cnccn2)C1,-10.02%
5,CCOCc1cncc2c1CCN(S(=O)(=O)c1cccc(C)c1)C2,11.95%
6,O=C(CN1CC(c2nc(-c3cccs3)no2)C1)NCC1CCCO1.O=C(O)C(=O)O (configuration not stated),11.99%
7,CC(C)NC(=O)N1CCC2(CC1)C(=O)NCCN2Cc1ccccc1.O=C(O)C(F)(F)F,-27.1%
8,CN(C)C(=O)CNC(=O)c1ccc2c(-c3nccs3)noc2c1,-0.7255%
9,c1ccc(C2CCCN2Cc2nnnn2C2CC2)cc1 (configuration not stated),-9.931%
10,Cc1nn(C)c(Cl)c1C1CCCN1C(=O)c1ccc(C(N)=O)cn1 (configuration not stated),118.3%
11,NC(=O)Cc1ccc(NC(=O)C2CCOCC2)cc1,-3.616%
12,Cc1nc(CC(=O)N2CCN(c3ccc(N(C)C)cc3)CC2)cs1,-7.561%
13,CCS(=O)(=O)N1CCc2cc(C(=O)NC)c(N(C)C)nc2CC1,15.07%
14,CC(=O)N1CCC(Cc2cnc(-c3c(C)nn(C)c3C)cn2)CC1,190.1%
15,CN(Cc1noc2c1CCCC2)C(=O)C1Cc2ccccc2CN1C (configuration not stated),9.151%
16,COc1ccccc1C(NC(=O)C1CCCC1)c1noc(C)n1 (configuration not stated),-4.234%
17,CCS(=O)(=O)NCCN1CCc2ccc(F)cc2C1C (configuration not stated),-17.56%
18,Cc1ncnc2c1CCN(S(=O)(=O)C1CC1)CC2,105%
19,COc1ccc(C[C@H]2CN(c3cc(OC)ncn3)CC[C@H]2OC)cc1.O=C(O)C(F)(F)F,-1.133%
